Test results from PubChem BioAssay (NCATS).
Records with an inconclusive call do not appear. A call without a number means that no potency is given here. Calls of active or inactive are those of the source. Calls follow the shape of the dose curve; as a rule, active = well fitted inhibition curve with a large enough effect; inconclusive = small, poorly fitted or top-dose-only effect; inactive = flat fitted curve, though single readings scatter.

The compounds below were run against Calcium and integrin-binding protein 1 (Homo sapiens) (UniProt Q99828) (assay: Primary qHTS for Identification of Calcium Integrin Binding Protein 1 (CIB1) Competitor (AID 1508620; also: top concentration of the series differs between compounds)). Conditions: CIB1-GST / FITC-alphaIIb peptide fluorescence polarization; series mostly up to 114 µM.
Calcium and integrin-binding protein 1 (Homo sapiens), sequence (Q99828 whole entry, looked up): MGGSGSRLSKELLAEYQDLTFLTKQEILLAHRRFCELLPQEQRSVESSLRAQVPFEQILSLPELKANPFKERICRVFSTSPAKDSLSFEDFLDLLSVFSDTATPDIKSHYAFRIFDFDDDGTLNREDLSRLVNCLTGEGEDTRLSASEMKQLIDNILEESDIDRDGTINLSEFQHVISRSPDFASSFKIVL
Procedure, shortened: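 Fluorescence polarization competition: GST-tagged CIB1 (1 uM final) preincubated with compound 15 min at room temperature, then FITC-labelled alphaIIb peptide (100 nM final) added. After 15 min at room temperature, polarization read at Ex 480/Em 540.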
In the case of Cc1csc(CNc2ncnc3ccc(-c4ccoc4)cc23)c1, the Potency is reported as “inactive”. O=C1c2ccccc2NC(c2ccccc2O)N1Cc1ccccc1 (stereo not drawn) was tested, and the Potency was “inactive”. In the case of O=C(NCCc1nc2ccccc2n1CCOc1ccccc1F)C1CCCCC1, the Potency is reported as “inactive”. With N#Cc1c(-c2ccc(Br)cc2)no[n+]1[O-] the Potency was “inactive”. In the case of O=[S+]([O-])(Nc1ccccc1)c1ccc(NCc2ccc(Cl)cc2O)cc1, the Potency is reported as “inactive”. For Cc1ccc(Cl)cc1NS(=O)(=O)c1cc2c(cc1F)NC(=O)CC2, the Potency was “inactive”. For COc1ccc(NC(=O)CN(C)C(=O)c2cc3c(s2)CCC3)cc1, the Potency was “inactive”. For O=C(OCC#CCSc1nnc(-c2ccc3ccccc3c2)o1)c1cccs1, the Potency was “inactive”. In the case of O=C(Nc1cncc(-c2cccc3ccccc23)c1)c1cccs1, the Potency is reported as “inactive”. In the case of NC(=O)C1CCN(c2nc(-c3cc4ccccc4o3)cs2)CC1, the Potency is reported as “inactive”. In the case of CCCCNC(=O)c1ccc2c(c1)ncn2-c1cccc(C)c1, the Potency is reported as “inactive”. With O=C(Nc1ccccc1F)c1ccc(O)c2ncccc12 the Potency was “inactive”. CCn1c2cc(C)sc2c2cnn(Cc3ccccc3F)c(=O)c21 was tested, and the Potency was “inactive”. In the case of O=S(=O)(Nc1ccccc1F)c1ccc(O)c2ncccc12, the Potency is reported as “inactive”. In the case of Cc1cc(NS(=O)(=O)c2ccc(NC(=O)Cc3ccc(C)c(C)c3)cc2)no1, the Potency is reported as “inactive”. CN(C)c1cccc(NS(=O)(=O)c2ccc(NC(=O)Cc3ccc(Cl)c(Cl)c3)cc2)c1 was tested, and the Potency was “inactive”. O=S(=O)(c1ccc2c(c1)OCCO2)N1CCN(S(=O)(=O)c2ccccc2F)CC1 was tested, and the Potency was “inactive”. COc1cc(OC)c(C(CC(=O)N2CC(C)CC(C)C2)c2ccc3c(c2)OCO3)c(OC)c1 (stereo not drawn) was tested, and the Potency was “inactive”.
